We go through 27 molecules from PubChem BioAssay (NCATS).

Inconclusive results are not listed. Calls of active or inactive are those of the source. Calls follow the shape of the dose curve; as a rule, active = well fitted activation curve with a large enough effect; inconclusive = small, poorly fitted or top-dose-only effect; inactive = flat fitted curve, though single readings scatter.
Potency is read from the fitted curve at half-maximal effect.

A short description of the experiment: qHTS for Activators of p53 Stress Response Pathway screened against the NCATS CANVASS Library (AID 1347388). As to activation: 0% is about no effect. The note with it: p53RE-bla HCT-116, beta-lactamase reporter, 16 h; series mostly up to 46.1 µM; activation: at the top concentration. An excerpt: Natural products and their derivatives continue to be wellsprings of nascent therapeutic potential. However, many laboratories have limited resources for biological evaluation, leaving their previously isolated or synthesized compounds largely or completely untested. To address this issue, the Canvass library of natural products was assembled (https://tripod.nih.gov/canvass), in collaboration with academic and industry researchers, for quantitative high-throughput screening (qHTS) across a diverse set of cell-based and biochemical assays. The pure (>85% purity by liquid chromatography/mass spectrometry [LC/MS]) Canvass library of 346 natural products were submitted by 45 academic laboratories and companies around the world. We collected pure natural products to circumvent deconvolution and structure elucidation due to time and resource limitations. The library was formatted into 1536-well plates and evaluated in 50 qHTS (in an 11-pnt concentration series) bioassays with broad scope of disease-relevant mechanisms. The resulting data set from 50 different assays was then systematically analyzed to identify overall trends and specific natural products with interesting biological activities. Reported herein are the results of each individual qHTS and their corresponding assay protocol. This assay measures compound activation of the p53 signaling pathway in cells using a beta-lactamase reporter gene. The p53RE-bla HCT-116 cell line (Invitrogen) contains a stably integrated beta-lactamase reporter gene under control of the p53 response elements. The activation of the report gene under culture conditions can be detected by fluorescence intensity. National Center for Advancing Translational Sciences (NCATS), Rockville, MD National Institute of Health (NIH), Bethesda, Maryland
p53-screen protocol: 1. In black-clear bottom 1536-well plate, 5 uL of p53RE-bla HCT-116 cell suspension was dispensed using a Multidrop Combi (Thermo Fisher Scientific) at a final concentration of 4000 cells / well. 2. The assay plates were incubated for 5 hours at 37C, 5% CO2. 3. […] of compounds (in DMSO; columns 5-48), vehicle control DMSO, and positive control were pin transferred into the assay plates using the Kalypsis pin tool (Wako USA) equipped with a 1536-well pin heads. This yields a final CANVASS compound concentration of 0.4 nM - […]. 4. The assay plates were incubated for 16 hours at 37C, 5% CO2. 5. After incubation, 1 uL of CCF4 dye was added per well using the BioRAPTR dispenser 6. The plates were incubated for 2 hours at room temperature. 7. The fluorescence readout was obtained using the EnVision microplate reader (PerkinElmer) equipped with a 405 nm excitation and 460 nm and 530 nm emission filters. The ratio of 460 nm / 530 nm readout was calculated and used for data analysis. 8. To access cellular viability and compound toxicity, 4 uL of CellTiter-Glo was added to the wells using the BioRAPTR dispenser. 9. The assay plates were further incubated for 30 minutes at room temperature. 10. Luminescence signal was obtained using the ViewLux plate reader (PerkinElmer) using the clear emission filter and 1x binning, 2 second exposure settings.
As for `CC(=O)N[C@H]1CCN2CCC[C@H]12`, the “activation” value was 2.77% [at 103 µM] (inactive). Same read-out and setting: with `CO[C@H](c1ccccc1)[C@H]1NC(=O)C(C)NC(=O)C(C[C@@H](C)CO)N(C)C(=O)[C@@H](C(O)c2cn(C(C)(C)C3CO3)c3ccccc23)NC(=O)C(C(C)C=C(C)C)NC(=O)C(CC(C)C)N(C)C(=O)C(C(C)C)NC1=O` (some centres not stated) the figure was 4.42% [at 27.5 µM] (inactive). Same read-out and setting: as for `CC=C1CN(C=O)[C@H]2C[C@@H]1[C@@H](C(=O)OC)[C@@]13CCOC21Nc1ccccc13` (some centres not stated), the figure is 1.42% (inactive).

With `CNCCc1ccccc1`, the “activation” value was 1.18% (inactive). On the same count and under the same terms, with `COc1ccc(C23Oc4cc(OC)cc(OC)c4[C@](O)([C@H](c4ccccc4)C2C(=O)NCCCCNC(=O)c2ccccc2)[C@@H]3O)cc1` (some centres not stated) the figure was -4.45% (inactive). The same measure, in the same setting: as for `CN1C(=O)[C@]23CC4C(C)(C)[C@@]5(C[C@@]41CN2CC[C@@]3(C)O)C(=O)Nc1c5ccc2c1OC=CC(C)(C)O2` (some centres not stated), the figure is 4% (inactive). In the case of `COc1ccc2c3c([nH]c2c1)C(C)=NCC3`, the Potency was 18.6 µM (active). `CCN1C[C@]2(C)CC[C@H](O)[C@]34C1C(C[C@H]23)[C@@]12CC[C@H](CC14)[C@](O)(COC(=O)c1ccc(OC)c(OC)c1)[C@H]2O` (some centres not stated): the “activation” value is 1.31% (inactive). Turning to `CO[C@@H](/C=C/CC/C=C/C(=O)O)[C@@H](O)[C@H](C)/C=C(\C)[C@@H](O)[C@H](C)C(=O)CCCC1CC(=O)NC(=O)C1`, the “activation” value was 1.69% (inactive). The same measure, in the same setting: as for `CCCCC[C@@H]1OC(=O)[C@@H](C)N(C)C(=O)[C@H](CCCCC)OC(=O)C(C)N(C)C(=O)[C@H](CCCCC)OC(=O)[C@@H](C)N(C)C(=O)[C@H](CCCCC)OC(=O)C(C)N(C)C1=O` (some centres not stated), the figure is 15.6% (inactive); as for `CC[N@@+]1([O-])C[C@]2(C)CC[C@@H](O)[C@@]34C5C[C@H]6CC[C@@]5(C(C[C@H]23)C41)[C@H](O)[C@@]6(O)CO` (some centres not stated), 1.11% (inactive). On the same count and under the same terms, as for `CCCC[C@@H]1CC[C@H]2CCCC(CCC)N12` (some centres not stated), the figure is -1.88% (inactive); as for `CCC[C@H]1CC[C@H]2[C@H](C)CCC[C@H]2N1`, -1.94% (inactive); as for `COC(=O)C1=C2Nc3ccccc3[C@@]23CCN2CC(C(C)=O)C1C[C@H]23` (some centres not stated), -1.74% (inactive). Still for that read-out and setting: with `CC1=CC(=O)C2=C(C)C[C@H](O)[C@@H]3[C@H](OC(=O)[C@@H]3C)[C@@H]12` the figure was -3.08% (inactive). As for `CC1=CC2CC[C@@H]3[C@@H](C)C[C@H](C)[C@@H](C1)N23` (some centres not stated), the “activation” value was 1.59% (inactive). In the case of `COc1ccc2c(c1)[nH]c1c(C)nccc12`, the Potency is 21.5 µM (active).

On to `CNCCc1c[nH]c2ccccc12`, for which the “activation” value was 21% (inactive). The same measure, in the same setting: with `CCN1C[C@]2(C)CC[C@@H](O)[C@]34C1[C@H](C[C@H]23)C12CCC(CC14)[C@](O)(CO)[C@H]2O` (some centres not stated) the figure was 1.15% (inactive); with `CO[C@@H](/C=C/CC/C=C/C(=O)O)[C@@H](O)[C@H](C)[C@@H](O)/C(C)=C/[C@H](C)C(=O)CCCC1CC(=O)NC(=O)C1`, 1.03% (inactive); with `CNCCc1ccc(O)cc1`, -2.47% (inactive). The same measure, in the same setting: as for `C[C@]12CC(O)C3[C@@H](CCC4C[C@@H](O)CC[C@@]43CO)[C@@]1(O)CCC2C1=CC(=O)OC1` (some centres not stated), the figure is -1.37% (inactive); as for `NCCc1ccccc1`, -3.25% (inactive).

For `CN(C)Cc1c[nH]c2ccccc12`, the “activation” value was 1.33% (inactive). On the same count and under the same terms, as for `c1ccc2c3c([nH]c2c1)CNCC3`, the figure is 3.61% (inactive); as for `CC[C@@H]1CN2CC[C@@]3(O)C(=Nc4cccc(OC)c43)[C@@H]2C[C@@H]1/C(=C\OC)C(=O)OC`, -3.63% (inactive). On the same count and under the same terms, with `C/C=C1/CN2CC[C@]34C(=Nc5ccccc53)[C@@H]2C[C@@H]1[C@H]4C(=O)OC` the figure was -2.04% [at 91.4 µM] (inactive).
